# Assay outcomes as filed in PubChem BioAssay.
# A selection: hits, their analogues and other compounds. The true share with any hit is near 5.7%.
# B2AR arrestin – recruits beta-arrestin to the human beta2-adrenergic receptor; P07550; beta-arrestin recruitment to beta2AR, cell-based reporter; Potency, µM (series often up to 46.1 µM), for the others: at the highest dose activation, hits mostly activators; 0.02% of 330,000 active; AID 492947;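 further: 0% = DMSO controls and full agonism = EC100 isoproterenol or metaproterenol; nearly all actives have a fitted effect of over 65% in size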
# RORg inh – blocks mouse ROR gamma transcriptional activity | Potency, µM (titrated, usually from 53.6 µM), for inactives: at the top dose activity change, negative = inhibition, usual class: inhibitors | AID 2551 | P51450 | 5.4% of 310,000 active | Drosophila S2 Gal4-RORgamma UAS-luciferase reporter, 20 h; further: nearly all actives have a fitted effect of over 60% in size
#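 Drosophila Schneider cells stably carrying a metallothionein-driven Gal4 DBD–ROR gamma fusion and a UAS-Photinus luciferase reporter were exposed to compound for 1 hr, then induced with copper sulfate (700 uM final) for 20 hr at ambient temperature before luminescence reading.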
# NPSR antagonist – antagonists of human neuropeptide S receptor cAMP signaling; 1% of 220,000 active; CHO-NPSR cells, cAMP TR-FRET, antagonist mode; Potency, µM (doses to about 38.3 µM), for the others: top-dose activity change, negative = inhibition, hits mostly inhibitors; further: nearly all actives have a fitted effect of over 50% in size
# Target sequence (Q6W5P4 whole entry, looked up): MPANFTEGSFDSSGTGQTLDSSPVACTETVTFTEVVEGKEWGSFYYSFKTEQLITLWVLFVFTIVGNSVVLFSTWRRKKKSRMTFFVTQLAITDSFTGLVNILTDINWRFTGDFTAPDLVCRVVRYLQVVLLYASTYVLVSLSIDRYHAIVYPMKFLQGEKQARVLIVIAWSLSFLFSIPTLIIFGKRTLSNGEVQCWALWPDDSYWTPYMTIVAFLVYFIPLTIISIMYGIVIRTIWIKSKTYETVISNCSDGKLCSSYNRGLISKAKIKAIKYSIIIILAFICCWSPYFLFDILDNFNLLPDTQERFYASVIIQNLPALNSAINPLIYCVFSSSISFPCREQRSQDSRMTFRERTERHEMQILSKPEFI
# Gal4-VP16 FLuc – Gal4-VP16 reporter inhibition counter-screen | Drosophila S2 Gal4-VP16 UAS-luciferase, luminescence, 20 h | Potency, µM (highest dose often 53.6 µM), without a hit: at the highest dose activity, negative = inhibition, actives largely listed as inhibitors | 3.5% of 310,000 active;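 further: Gal4-VP16 expression switched on by copper sulfate through the metallothionein promoter; nearly all actives have a fitted effect of over 50% in size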
# Numbers without * were called inactive; u = inconclusive; x = no result given; ! = not active in a repeat; [ ] = dose if it differs, or a comment. The call rests on the fitted dose curve; in most records, active means well fitted curve in the direction sought with a large enough effect; inconclusive means small, poorly fitted or top-dose-only effect, or another doubt; inactive means no such curve, though single readings can be large; an effect the other way counts as inactive or inconclusive. Unless noted, on the % scale 0 is the no-effect control and ±100 the full control effect; potency means the concentration at half of the fitted maximal effect.
SMILES,B2AR arrestin,RORg inh,NPSR antagonist,Gal4-VP16 FLuc
O=C(O)/C=C/C(=O)Nc1ccccc1SC(F)(F)F,-0.1%,-137.5%,4.6%,10µM*
COc1cccc(-c2cn(-c3cccc(C(F)(F)F)c3)c(=S)[nH]2)c1,13.2%,3.16µM*,x,u
CC(O)CNc1nc2ccccc2n1-c1ncnc2sc3c(c12)CCC3 (stereo not drawn),0.2%,u,u,14.1µM*
N=c1c2c(-c3ccccc3)c(-c3ccccc3)n(Cc3ccco3)c2ncn1CCCO,-0.6%,3.16µM*,u,3.16µM*
COc1ccc(C(=O)Nc2ccc(-c3n[nH]c(=S)o3)cc2)cc1,-0.2%,u,x,-17.9%
CCCC[C@]12Cc3cc(OC)c(OC)cc3C(O1)C1=C(O2)C(=O)c2ccccc2C1=O,-0.4%[9.22 µM],-19.4%[10 µM],x,1.1%[10 µM]
O=c1c2ccccc2nc(/C=C/c2ccc3c(c2)OCO3)n1CCCO,-0.2%,21.5%,-6.0%,-4.8%
CCC(C)[C@H]1CNC(=S)N1CCc1cccc2ccccc12 (stereo partly drawn),0.2%,2.51µM*,u,4.47µM*
Cc1ccccc1-c1cncnc1NCc1cccs1,x,-0.7%,x,-13.9%
Cc1ccc(C(=O)NNC2=Nc3cccc4cccc2c34)cc1,0.3%,0.891µM*,-30.0%,1.41µM*
Cc1cccc(-n2cc(-c3ccccc3)[nH]c2=S)c1,0.4%,2.51µM*,x,7.08µM*
N/C(=N\c1nc2ccccc2o1)NC(=O)c1ccccc1Br,-0.2%,0.891µM*,6.2%,-32.2%
COc1cccc2c(N/N=C/c3ccccc3)cc(C)nc12,-1.0%,11.6%,x,9.8%
CCCCNC(=S)Nc1ccccc1F,-0.3%,11.2µM*,-4.2%[46.1 µM],u
Cc1sc(NC(=O)/C=C/c2ccco2)c(C(=O)OC(C)C)c1C,-0.3%,u,u,15.8µM*
CSc1cccc(NC(=O)c2cnn3ccccc23)c1,-0.8%,u,30.4%,u
COc1ccccc1N=Nc1nc(-c2ccccc2)c(-c2ccccc2)[nH]1,0.4%,3.16µM*,12.6µM*,5.01µM*
Cc1ccc(N2C(=O)c3ccc(C(=O)N4CCN(c5ccc(C)c(C)c5)CC4)cc3C2=O)cc1,0.1%,19.7%,-6.4%,-7.7%
COc1cc2c(cc1OC)C(C)N(C(=O)CCc1c[nH]c3ccccc13)CC2 (stereo not drawn),0.3%,0.6%,x,1.2%
CC(C)NC(=O)N1CC[C@@]2(CCCN(C(=O)c3cc(C(F)(F)F)cc(C(F)(F)F)c3)C2)C1,x,3.8%,x,-4.8%
O=C(c1cc2sccc2n1Cc1ccccc1)N1CCN(c2nc3ccccc3s2)CC1,-0.8%,-25.9%,-22.7%[46.1 µM],10µM*
CC1(C)CC(=O)C2=C(C1)O[C@@]1(CCCCN3C(=O)c4ccccc4C3=O)Cc3ccccc3C2O1,3.1%[9.22 µM],-14.6%[10 µM],x,-12.6%[10 µM]
COc1ccc(C(=O)N/N=C/c2ccc(OC)c(CN3CCCc4ccccc43)c2)cc1,-0.8%,u,-16.7%,u
CCNC(=S)N/N=C/c1cc(Br)cc(Br)c1OC,0.2%,1.12µM*,-11.8%[46.1 µM],2.51µM*
Cc1nn(-c2ccccc2)c(Cl)c1/C=N/NC(N)=O,-1.0%,12.7%,1.5%,10.2%
SMILES,B2AR arrestin,RORg inh,NPSR antagonist,Gal4-VP16 FLuc
CO[C@H](C(=O)[C@@H](O)[C@@H](C)O)C1Cc2cc3cc(O[C@H]4C[C@@H](O[C@H]5C[C@@H](O)[C@H](O)[C@@H](C)O5)[C@@H](O)[C@@H](C)O4)c(C)c(O)c3c(O)c2C(=O)[C@H]1O[C@H]1C[C@@H](O[C@H]2C[C@@H](O[C@H]3C[C@](C)(O)[C@H](O)[C@@H](C)O3)[C@H](O)[C@@H](C)O2)[C@H](O)[C@@H](C)O1 (stereo partly drawn),x,0.631µM*,x,0.501µM*
CC(=C/c1ccco1)/C=N/NC(=O)c1nnn(-c2nonc2N)c1CN(C)C,-0.7%,u,-22.1%,-8.6%
Oc1ccc(CNc2ccc(C(F)(F)F)cc2Cl)c2cccnc12,0.1%,x,x,x
CCN(CC)c1ccc(/C=N/NC(=O)CNC(=O)C2COc3ccccc3O2)c(O)c1 (stereo not drawn),0.0%,2.82µM*,x,2.82µM*
Cc1c(CCC(=O)N[C@@H](CC(C)C)C(=O)O)c(=O)oc2cc3oc4c(c3cc12)CCCC4,-0.1%,0.631µM*,x,u
C=C(c1ccc(O)cc1)c1ccc(O)cc1,0.4%,26.0%,-22.1%[46.1 µM],u
COc1ccccc1N1CCN(S(=O)(=O)c2cc(-c3cc(C)no3)ccc2C(C)C)CC1,-0.6%,5.5%,x,2.4%
CN(C)CCC(=O)c1ccc2c(c1)OCO2,-0.2%,2.24µM*,-16.8%[46.1 µM],6.31µM*
Cc1cc(C)c(C#N)c(Nc2ccccc2Cl)n1,0.1%,-11.5%[10 µM],-18.2%[7.67 µM],-3.2%
COc1ccc(OC)c(NS(=O)(=O)c2cccc3cccnc23)c1,0.5%,-32.4%,x,-2.9%
CCC(C)Sc1nc2ccccc2n1CC(=O)O (stereo not drawn),-0.2%,12.6µM*,-5.4%[46.1 µM],2.4%
O=c1c(CCc2ccccc2)nc2cnc(N3CCNCC3)nc2n1-c1ccccc1,x,-6.6%,x,3.9%
C/C(=N/NC(=O)c1ccc(Br)o1)c1cccc(NC(=O)c2ccc(F)cc2)c1,0.1%,-10.7%,x,7.3%
CCOC(=O)N/N=C/c1ccc(N(CC)CC)cc1O,2.0%,u,-6.9%,u
Cc1cc2nc3c(=O)[nH]c(=O)nc-3n(C)c2cc1C=O,x,10µM*,x,2.3%
COc1cc(OC)cc(C(=O)N2CCN(C(=O)c3ccc(-c4ccccc4)cc3)CC2)c1,-0.1%,1.12µM*,47.1%,7.08µM*
CC(C)(C)C1CCC(=NNC(=O)c2ccco2)CC1 (stereo not drawn),0.4%,-18.7%,x,-5.2%
N#CC(C#N)=C1C=CC=CN1/C(=C\c1ccco1)C(=O)c1ccc(Br)cc1,-0.7%,3.55µM*,u,1.26µM*
Clc1ccc(N2CCN(/N=C/c3ccncc3)CC2)cc1,-0.7%,-1.1%,-6.8%,u
CC(c1ccccc1)n1cnc2ccccc21 (stereo not drawn),-0.2%,12.6µM*,-6.0%[46.1 µM],-12.0%
CCn1c(COc2cccc(C)c2)nnc1SCC(=O)CC(=O)Nc1ccccc1OC,0.0%,10µM*,-19.6%[46.1 µM],u
NC1=NC2C(N=C(Br)N2[C@@H]2O[C@H]3COP(=O)(O)O[C@@H]3[C@@H]2O)C(=O)N1 (stereo partly drawn),x,-6.8%,x,-6.5%
COc1ccc(OC)c(S(=O)(=O)Nc2cc(OC)c(Cl)cc2OC)c1,x,42.3%,u,2.8%
CCOC(=O)c1ccc(NC(=S)N2CCSC2c2ccc(Cl)cc2)cc1 (stereo not drawn),0.2%,14.1µM*,-53.1%,u
CCc1nnc(N/N=C/c2ccccc2Cl)n1N,-0.6%,u,5.8%[46.1 µM],u
SMILES,B2AR arrestin,RORg inh,NPSR antagonist,Gal4-VP16 FLuc
C[C@H](CO)N1C[C@H](C)[C@@H](CN(C)C(=O)Nc2ccc3c(c2)OCO3)Oc2c(NS(=O)(=O)c3ccc(F)cc3)cccc2C1=O,-0.2%,x,x,x
C#CCN[C@@H]1CCc2ccccc21,x,11.2%,x,0.5%
O=C(N/N=C/c1cccn1-c1ccc(O)cc1)c1cccc2ccccc12,-0.6%,17.8µM*,x,15.8µM*
CCCCC(=O)NC(=S)Nc1cccc(C(=O)O)c1,0.2%,-21.9%,4.1%,0.6%
Cc1ccc(C(=O)CCS(=O)(=O)c2ccc(Br)cc2)cc1,0.2%,-142.7%,x,u
O=C(N=C1SC2CS(=O)(=O)CC2N1c1ccccc1Cl)C1CCCO1 (stereo not drawn),0.5%,-42.0%,x,3.3%
CCOc1ccc(NC2OC(CO)C(O)C(O)C2O)c([N+](=O)[O-])c1 (stereo not drawn),0.3%,3.5%,-14.8%,3.4%
Cc1onc(-c2ccccc2)c1C(=O)NNC(=S)NC(=O)c1ccc(Br)cc1,-0.9%,4.47µM*,-3.5%,3.55µM*
